Screening results: PubChem, National Center for Advancing Translational Sciences (NCATS)
PTHR1 ag – PTHR1 (human) receptor agonism. Q03431. Potency, µM (top dose mostly 115 µM), without a hit: at the highest dose activation, hits mostly activators. AID 743266. 410,000 tested, 0.075% active. HEK293 GP2 PTHR1 cells, GloSensor cAMP luminescence, 1 h; note: potency is the fitted concentration of half-maximal effect; nearly all actives have a fitted effect of over 55% in size
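HEK-293-derived GP2 cells expressing PTHR1 and a GloSensor cAMP reporter, 3,000/well, plated overnight, given luciferin plus IBMX (each 0.5 mM as added) for 1 h at 37 °C, then compound for 1 h at 37 °C. Luminescence was read after 15 min at room temperature.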
D3 antag – D3 dopamine receptor (human) antagonism. P35462. D3R cells, DiscoveRx beta-arrestin luminescence, antagonist mode; stronger effect = lower value. max response, negative = inhibition, %. 360,000 tested, 2.5% active. AID 652054; in the data active = max response below about -50%; inconclusive = no clear call, values can overlap the other calls; note: % is set by controls: 0 for no effect and ±100 for the full control effect
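Cells plated overnight at 1500 cells/well, then exposed to library compounds with dopamine controls for 90 minutes at 37 degrees C. DiscoveRx reagent added for 30–60 minutes at room temperature; luminescence read, quantitative HTS format.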
DRD3 agonist – D3 dopamine receptor (human) agonism. P35462. D3R DiscoveRx beta-arrestin cells, luminescence, 90 min. max activation, %. 410,000 tested, 0.58% active; in the data active = max activation above about 30%; note: 0% is about no effect
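Cells at 1500/well, incubated overnight, then treated with pinned compounds (dopamine as control) for 90 min at 37 degrees C. DiscoveRx reagent added for 30 - 60 minutes at room temperature; luminescence read.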
BRCA1 expr act – increases BRCA1 expression | MCF7-BRCA1-FFLuc reporter, luminescence, 48 h; response scale: scaled: vehicle 0%, 10 µM genistein 100% | Potency, µM (top dose mostly 46.1 µM), without a hit: at the top dose activation, hits mostly activators | 380,000 tested, 1.1% active; note: potency is the fitted concentration of half-maximal effect; nearly all actives have a fitted effect of over 80% in size
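Quantitative HTS in MCF7 cells stably reporting BRCA1 expression via firefly luciferase. Compound treatment lasts 48 h at 37 °C in phenol-red free MEM. Activation is expressed relative to genistein at 10 microM and DMSO.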
B2AR arrestin – recruits beta-arrestin to the human beta2-adrenergic receptor | beta-arrestin recruitment to beta2AR, cell-based reporter | AID 492947 | 330,000 tested, 0.02% active | Potency, µM (highest dose often 46.1 µM), without a hit: top-dose activation, usual class: activators;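 note: potency is the fitted concentration of half-maximal effect; 0% = DMSO controls and full agonism = EC100 isoproterenol or metaproterenol; nearly all actives have a fitted effect of over 65% in size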
Target sequence (P07550 whole entry, looked up): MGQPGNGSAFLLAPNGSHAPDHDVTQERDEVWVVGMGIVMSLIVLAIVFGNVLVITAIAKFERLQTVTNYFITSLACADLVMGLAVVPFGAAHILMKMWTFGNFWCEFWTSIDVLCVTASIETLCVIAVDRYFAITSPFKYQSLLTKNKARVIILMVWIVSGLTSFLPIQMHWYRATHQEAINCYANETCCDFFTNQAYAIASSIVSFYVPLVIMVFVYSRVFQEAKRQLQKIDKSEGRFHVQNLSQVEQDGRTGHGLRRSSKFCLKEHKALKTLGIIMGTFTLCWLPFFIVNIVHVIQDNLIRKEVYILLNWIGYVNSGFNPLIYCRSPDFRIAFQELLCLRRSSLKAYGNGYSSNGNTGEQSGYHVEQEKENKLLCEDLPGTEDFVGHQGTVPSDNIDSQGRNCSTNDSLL
RGS4 inh – inhibitors of human regulator of G protein signaling 4. Transcreener GDP fluorescence polarization, RGS4-accelerated GTP hydrolysis. Potency, µM (highest dose often 114 µM), without a hit: at the top dose activity change, negative = inhibition, usual class: inhibitors. 390,000 tested, 0.039% active. AID 504845; note: potency is the fitted concentration of half-maximal effect; % is set by controls: 0 for no effect and ±100 for the full control effect; nearly all actives have a fitted effect of over 75% in size
Target sequence (P49798 whole entry, looked up): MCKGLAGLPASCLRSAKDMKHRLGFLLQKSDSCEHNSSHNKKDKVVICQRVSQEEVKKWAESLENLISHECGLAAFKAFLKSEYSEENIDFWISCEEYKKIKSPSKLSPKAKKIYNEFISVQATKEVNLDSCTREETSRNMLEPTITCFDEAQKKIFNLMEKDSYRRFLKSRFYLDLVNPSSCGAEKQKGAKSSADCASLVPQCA
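MLSMR compounds (23 nl, pin-transferred) preincubated 10 min at room temperature with a 500nM (2x) first reagent, then RGS4 at 900nM (2x) plus Transcreener GDP mix added; fluorescence polarization (620/688 nm) read before and after 90 min at 30 °C.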
* marks the source's active call; other numbers are inactive results; i = inactive; ? = inconclusive; nt = no result shown; ! = repeats disagree; [ ] = dose if it differs, or a comment. Sampled rows, rich in hits. Any-hit rate of the full collection: about 3.7%. Unless noted, calls come from the whole dose curve; as a rule, active = well fitted curve in the direction sought with a large enough effect; inconclusive = small, poorly fitted or top-dose-only effect, or another doubt; inactive = no such curve, though single readings can be large; an effect the other way counts as inactive or inconclusive.

SMILES	PTHR1 ag	D3 antag	DRD3 agonist	BRCA1 expr act	B2AR arrestin	RGS4 inh
CCC(Sc1ccccc1)C(=O)OC1CC2CCC(C1)N2C (configuration not stated)	nt	nt	nt	nt	nt	i
Cc1ccc(CN2C3CCCC2CC(NC(=S)NCc2ccccc2)C3)cc1 (configuration not stated)	i	-94*	-19	-16%	0%	-16%
CN(C)[C@H](Cc1ccccc1)c1ccccc1	nt	nt	7	nt	nt	nt
CCOc1ccc(CNCCc2ccc3c(c2)OCO3)cc1	i	-86*	-5	0%	0%	-1%
CCCCn1nnnc1C(c1cccs1)N1CCC2(CC1)C(=O)NCN2c1ccccc1 (configuration not stated)	-21%	-52*	-10	-1%	nt	nt
COC(=O)C(O)(c1ccc(NC(=O)c2cccs2)cc1)C(F)(F)F (configuration not stated)	-39%	-62*	-16	91%	0%	17%
Clc1ccc(OCC#CCN2CCCC2)cc1	i	-55*	-31	104%	-1%	-7%
O=[N+]([O-])c1ccc(N2CCCCC2)c2ncccc12	-22%	-21	-3	-32%	-1%	33%
Cn1c(=O)oc(=O)c2ccccc21	4%	4	31*	-21%	nt	-17%
C[C@]12C=CC(=O)C=C1CC[C@@H]1[C@@H]2CC[C@]2(C)OC(=O)CC[C@@H]12	nt	nt	-7	nt	nt	nt
CN(C)C1CCc2[nH]c3c(F)cc(F)cc3c2C1 (configuration not stated)	i	-105*	-10	87%	nt	nt
O=C(COc1ccccc1)N1CCN(CC(O)COc2ccccc2)CC1 (configuration not stated)	-5%	-74*	-13	-3%	0%	0%
CCN(CC)CCCOC(=O)C(OC(C)C)(c1ccccc1)c1ccccc1	i	-101*	-34	-6%	0%	15%
COc1cccc(CN2CCNCC2)c1OC	i	13	6	-25%	0%	2%
COc1ccc(N2CCN(C(=O)CCCCCn3c(=S)[nH]c4ccc(N5CCOCC5)cc4c3=O)CC2)cc1	-43%	117	5	-59%	nt	nt
c1ccc2c(c1)Sc1ccccc1N2C[C@@H]1CN2CCC1CC2	nt	nt	-8	nt	nt	nt
Cc1ccc(NC(=O)c2ncn(CC(=O)NCc3ccc4c(c3)OCO4)n2)cc1C	-21%	0	-6	11µM*	6%	-1%
COC(=O)C1=C(c2ccc(F)cc2OCc2ccccc2)C[C@@H]2CC[C@H]1N2C(=O)NCc1ccccc1	-30%	-3	-13	-12%	-1%	29%
CC[C@H](C)[C@H]1O[C@]2(C=C[C@@H]1C)C[C@@H]1C[C@@H](C/C=C(\C)[C@@H](O[C@H]3C[C@H](OC)[C@@H](O[C@H]4C[C@H](OC)[C@@H](O)[C@H](C)O4)[C@H](C)O3)[C@@H](C)/C=C/C=C3\CO[C@@H]4[C@H](O)C(C)=C[C@@H](C(=O)O1)[C@]34O)O2	nt	nt	0	nt	nt	nt
CCCCNC(C)(C)[P+](=O)O	nt	nt	-18	nt	nt	nt
Cn1ncnc2c(=O)n(C)c(=O)nc1-2	-58%	-81*	-10	-74%	-1%	-41%
CNCC(=O)c1ccc(O)c(O)c1	nt	nt	61*	nt	nt	nt
Cc1nc2ccc(NC(=O)c3ccc(Cl)s3)cc2s1	-25%	?	-11	3.5µM*	-1%	-5%
CN1CCN(c2cc(N3CCCC3)c([N+](=O)[O-])cc2F)CC1	i	-78*	2	1%	1%	-39%
CSc1ccccc1C(=O)C1CCCN(Cc2ccccn2)C1 (configuration not stated)	-18%	0	-16	0%	0%	24%
SMILES	PTHR1 ag	D3 antag	DRD3 agonist	BRCA1 expr act	B2AR arrestin	RGS4 inh
OC[C@@H](O)[C@H]1O[C@@H]2O[C@H](C(Cl)(Cl)Cl)O[C@@H]2[C@H]1O	nt	nt	4	nt	nt	nt
CCOP(=S)(OCC)c1ccc(N(C)C)cc1	18µM*	-21	-2	14%	0%	-27%
O=C(Cc1ccccc1)N1CCN(Cc2ccc([N+](=O)[O-])cc2)CC1	-9%	1	-7	-14%	0%	19%[11.4 µM]
COC(=O)C1=C(c2cccc(OCc3ccccc3)c2)C[C@@H]2CC[C@H]1N2C(=O)NCCCc1ccccc1	-26%	0	0	-40%	-1%	1%
O=c1[nH]c2ccccc2c(=O)n1-c1cccc(Cl)c1	-72%[57.5 µM]	6	5	46%	0%	6%
CCOc1ccccc1CNCCc1ccc2c(c1)OCO2	i	5	-11	-23%	-1%	-6%
CNC(C)CC1CCCCC1 (configuration not stated)	nt	nt	-22	nt	nt	nt
CN1C[C@H](C(=O)N[C@]2(C)O[C@@]3(O)[C@@H]4CCCN4C(=O)[C@H](Cc4ccccc4)N3C2=O)CC2c3cccc4[nH]cc(c34)C[C@H]21 (some centres not stated)	-4%	-65*	-39	-16%	nt	-37%
S=c1[nH]nc(-c2ccco2)n1Cc1ccccc1	-14%[57.5 µM]	-81*	-2	-10%	0%	?
COc1cccc(N2CCN(c3c4c(nc5nncn35)CCC4)CC2)c1	-45%	nt	9	nt	nt	-14%
c1ccc(CNCCc2c[nH]c3ccccc23)cc1	i	-26	-2	-8%	0%	-6%
CCCCCCCCOC(=O)c1ccccc1C(=O)OCCCCCCCC	nt	nt	-8	nt	nt	nt
N#CC1c2ccccc2-n2nncc2CN1Cc1cc(Cl)cc(Cl)c1 (configuration not stated)	-29%	-109*	-46	-82%	nt	?
CNCC(=O)c1ccccc1	-36%	-51*	-42	4%	nt	-17%
COc1cc(C[C@@H](C)N)c(OC)cc1C	nt	nt	-14	nt	nt	nt
ClC1=C(Cl)[C@]2(Cl)[C@@H]3[C@H]4C[C@H]([C@@H]5O[C@H]45)[C@@H]3[C@@]1(Cl)C2(Cl)Cl	nt	nt	3	nt	nt	nt
CN(C)C(=O)C(CCN1CCC(O)(c2ccc(Cl)cc2)CC1)(c1ccccc1)c1ccccc1	-46%	-81*	-80	-24%	nt	-3%[56.9 µM]
O=C1NCN(c2ccccc2)C12CCN(C(c1ccccc1OC(F)(F)F)c1nnnn1Cc1ccccc1)CC2 (configuration not stated)	-21%	92	30*	-67%	nt	nt
C=C1C(=O)OC2CC3(C)OC3CCC(C)=CC(OC(C)=O)C12 (configuration not stated)	-45%	-52*	-10	-84%	nt	-24%
